Results reported in PubChem BioAssay (NCATS).
Results filed as inconclusive are left out. Where a call stands in place of a potency, no number is given. A number with no mark means an inactive call. Active and inactive are the calls of the source. The call rests on the fitted dose curve; in most records, active means well fitted curve in the direction sought with a large enough effect; inconclusive means small, poorly fitted or top-dose-only effect, or another doubt; inactive means no such curve, though single readings can be large; an effect the other way counts as inactive or inconclusive.

Assays:
[1] = biological target: Rap guanine nucleotide exchange factor 3 (Homo sapiens) (UniProt O95398); test: Confirmatory qHTS for agonist of cAMP-regulated guanine nucleotide exchange factor 3 (EPAC1) (AID 1645881); conditions: EPAC1 Rap1B BODIPY-GDP exchange fluorescence; series mostly up to 154 µM;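 further: EPAC1 catalysed release of BODIPY-GDP from Rap1B seen as fluorescence loss; nearly all actives have a fitted effect of over 75% in size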
[2] = biological target: Rap guanine nucleotide exchange factor 4 (Homo sapiens) (UniProt Q8WZA2); test: Confirmatory qHTS for agonist of cAMP-regulated guanine nucleotide exchange factor 4 (EPAC2) (AID 1645884); conditions: EPAC2 GEF activity, Rap1B-BODIPY-GDP fluorescence; series mostly up to 154 µM;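 further: nucleotide exchange releases bodipy-GDP from Rap1 and this lowers its fluorescence; nearly all actives have a fitted effect of over 65% in size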
[3] = biological target: Rap guanine nucleotide exchange factor 4 (Homo sapiens) (UniProt Q8WZA2); test: Confirmatory qHTS for antagonist of cAMP-regulated guanine nucleotide exchange factor 4 (EPAC2) (AID 1645885); conditions: EPAC2 Rap1B-BODIPY-GDP exchange fluorescence, biochemical; series mostly up to 12.7 µM; further: nearly all actives have a fitted effect of over 25% in size; further: potency means the concentration at half of the fitted maximal effect
[4] = biological target: Rap guanine nucleotide exchange factor 3 (Homo sapiens) (UniProt O95398); test: Counterscreen qHTS for antagonist of cAMP-regulated guanine nucleotide exchange factor 3 (EPAC1) (AID 1645888); conditions: Rap1B-BODIPY-GDP nucleotide exchange, fluorescence; series mostly up to 154 µM;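 further: fluorescence loss as bound BODIPY-GDP is released from Rap1B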
How it was run: (§1)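 Rap1B–BODIPY-GDP (250 nM) with 50 uM GDP; compounds pin-transferred to 9.74 nM–152 uM final (activator) or from 7.32 nM upwards (inhibitor). Fluorescence Ex/Em 480/540 nm read at 5 and 30 min, then after adding cAMP or buffer, at room temperature.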

[5] = biological target: Rap guanine nucleotide exchange factor 3 (Homo sapiens) (UniProt O95398); test: Counterscreen qHTS for agonist of cAMP-regulated guanine nucleotide exchange factor 3 (EPAC1) (AID 1645889); conditions: EPAC1 Rap1B-BODIPY-GDP exchange, fluorescence; series mostly up to 154 µM; further: nearly all actives have a fitted effect of over 40% in size
How it was run: as §1

Rap guanine nucleotide exchange factor 4 (Homo sapiens), sequence (Q8WZA2 whole entry, looked up): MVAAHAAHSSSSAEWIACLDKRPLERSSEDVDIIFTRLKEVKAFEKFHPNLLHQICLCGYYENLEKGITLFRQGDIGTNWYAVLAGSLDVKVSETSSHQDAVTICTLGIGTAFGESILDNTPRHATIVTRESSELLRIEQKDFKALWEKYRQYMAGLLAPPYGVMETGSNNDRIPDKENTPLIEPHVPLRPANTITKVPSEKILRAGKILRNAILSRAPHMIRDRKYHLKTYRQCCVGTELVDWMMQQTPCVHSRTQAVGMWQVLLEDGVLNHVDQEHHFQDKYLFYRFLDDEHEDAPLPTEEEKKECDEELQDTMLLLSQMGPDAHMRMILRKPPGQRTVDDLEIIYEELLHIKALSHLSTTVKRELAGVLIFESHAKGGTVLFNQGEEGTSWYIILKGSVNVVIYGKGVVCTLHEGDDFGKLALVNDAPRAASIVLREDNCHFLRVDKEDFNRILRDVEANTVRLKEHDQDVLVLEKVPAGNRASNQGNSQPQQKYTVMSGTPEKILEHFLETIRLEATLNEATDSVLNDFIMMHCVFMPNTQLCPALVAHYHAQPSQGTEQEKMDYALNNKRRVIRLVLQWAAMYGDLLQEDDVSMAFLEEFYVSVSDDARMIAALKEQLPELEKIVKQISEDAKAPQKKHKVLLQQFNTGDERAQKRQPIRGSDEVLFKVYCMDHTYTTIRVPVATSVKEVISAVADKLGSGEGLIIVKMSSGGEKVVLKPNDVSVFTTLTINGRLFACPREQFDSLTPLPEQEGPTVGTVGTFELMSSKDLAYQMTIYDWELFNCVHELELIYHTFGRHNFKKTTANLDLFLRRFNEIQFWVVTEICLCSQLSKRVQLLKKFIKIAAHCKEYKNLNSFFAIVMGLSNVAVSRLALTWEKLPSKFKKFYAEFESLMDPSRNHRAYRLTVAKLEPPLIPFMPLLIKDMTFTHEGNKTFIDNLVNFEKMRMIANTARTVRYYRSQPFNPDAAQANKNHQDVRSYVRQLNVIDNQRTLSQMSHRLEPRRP
Rap guanine nucleotide exchange factor 3 (Homo sapiens), sequence (O95398 whole entry, looked up): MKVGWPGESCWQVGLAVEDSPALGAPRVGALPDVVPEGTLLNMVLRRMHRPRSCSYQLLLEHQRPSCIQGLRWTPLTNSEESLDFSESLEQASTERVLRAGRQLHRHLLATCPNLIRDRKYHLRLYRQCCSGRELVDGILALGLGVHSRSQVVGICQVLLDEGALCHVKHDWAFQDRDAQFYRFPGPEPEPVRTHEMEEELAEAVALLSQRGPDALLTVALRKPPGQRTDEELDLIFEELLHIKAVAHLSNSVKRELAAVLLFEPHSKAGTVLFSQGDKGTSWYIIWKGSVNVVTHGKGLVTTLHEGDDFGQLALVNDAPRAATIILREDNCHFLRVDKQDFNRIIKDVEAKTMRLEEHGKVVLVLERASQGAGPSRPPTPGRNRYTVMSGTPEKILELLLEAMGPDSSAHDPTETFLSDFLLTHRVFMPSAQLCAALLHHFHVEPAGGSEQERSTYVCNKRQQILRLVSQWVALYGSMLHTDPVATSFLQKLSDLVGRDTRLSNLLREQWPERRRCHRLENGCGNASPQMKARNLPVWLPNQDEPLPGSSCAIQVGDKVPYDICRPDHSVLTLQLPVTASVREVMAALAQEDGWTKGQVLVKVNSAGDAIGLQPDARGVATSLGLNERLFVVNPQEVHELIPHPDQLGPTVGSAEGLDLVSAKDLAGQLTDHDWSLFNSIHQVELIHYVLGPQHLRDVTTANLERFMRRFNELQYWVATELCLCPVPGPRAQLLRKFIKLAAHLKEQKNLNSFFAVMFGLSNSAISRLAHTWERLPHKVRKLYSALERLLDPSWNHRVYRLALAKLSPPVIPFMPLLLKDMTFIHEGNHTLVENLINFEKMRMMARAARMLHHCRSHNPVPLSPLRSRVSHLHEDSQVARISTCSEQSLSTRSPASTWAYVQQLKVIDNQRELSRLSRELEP

Row | Compound | Potency [1] | activation [2] | Potency [3] | activity change, negative = inhibition [4] | activation [5] | Potency [2] | Potency [4] | Potency [5]
1 | COC(=O)c1ccc2nc(-c3ccco3)c(Cc3ccccc3)n2c1 | inactive | 7.95% [at 17.1 µM, percent relative to cAMP agonist control] | inactive | -11.9% [at 30.8 µM] | 10% [at 30.8 µM] | – | – | –
2 | Cc1cccc(NC(=O)COC(=O)c2c(-c3ccccc3)noc2C)c1 | inactive | 4.55% [at 17.1 µM, percent relative to cAMP agonist control] | inactive | -6.85% [at 30.8 µM] | 24.2% [at 30.8 µM] | – | – | –
3 | CC1C(=O)N(Cc2cn(Cc3ccco3)nn2)CCS(=O)(=O)N1Cc1ccc(-c2cccnc2)cc1 (stereo not given) | inactive | -1.85% [at 17.1 µM, percent relative to cAMP agonist control] | inactive | 0.588% [at 30.8 µM] | 21.5% [at 30.8 µM] | – | – | –
4 | Cc1ccc(C)c(S(=O)(=O)N2CCN(C(=O)CCNC(=O)c3ccc(Br)cc3)CC2)c1 | inactive | – | inactive | – | – | inactive | inactive | inactive
5 | CCc1nnc(NS(=O)(=O)c2ccc(NCc3cc(Cl)cc(Cl)c3O)cc2)s1 | inactive | – | 5.36 µM (active) | – | – | inactive | inactive | inactive
6 | Cc1cccc(C(=O)c2c(N)sc3c2CCCC3)c1 | inactive | -0.129% [at 17.1 µM, percent relative to cAMP agonist control] | inactive | -3.46% [at 30.8 µM] | 9.69% [at 30.8 µM] | – | – | –
7 | CCOC(=O)C1=C(N)OC2=C(C(=O)CCC2)C1c1sccc1C (stereo not given) | inactive | 4.2% [at 17.1 µM, percent relative to cAMP agonist control] | inactive | -19.9% [at 30.8 µM] | -1.77% [at 30.8 µM] | – | – | –
8 | C/C(=N\NC(=O)c1cc2ccccc2cc1O)c1ccc(C)o1 | inactive | -0.964% [at 17.1 µM, percent relative to cAMP agonist control] | inactive | -5.69% [at 30.8 µM] | 28.4% [at 30.8 µM] | – | – | –
9 | CC(=O)c1sc2nc(CSc3nnnn3-c3ccccc3)[nH]c(=O)c2c1C | inactive | 0.183% [at 17.1 µM, percent relative to cAMP agonist control] | inactive | -6.43% [at 30.8 µM] | 8.36% [at 30.8 µM] | – | – | –
10 | COc1ccc(-c2nc3ccccc3n2CCC(C)C)cc1OC | inactive | – | inactive | – | – | inactive | inactive | inactive
11 | Cc1cc(C)n2nc(C(=O)N/N=C/c3c4ccccc4cc4ccccc34)nc2n1 | inactive | 2.45% [at 17.1 µM, percent relative to cAMP agonist control] | inactive | 4.99% [at 30.8 µM] | 34.9% [at 30.8 µM] | – | – | –
12 | Cc1ccc(CN(C(=O)COc2cc(C)c(Cl)c(C)c2)c2ccccn2)o1 | inactive | – | inactive | – | – | inactive | inactive | inactive
13 | COc1cccc(C(=O)Nc2nnc(S(=O)(=O)Nc3cccc(C)c3)s2)c1 | inactive | – | inactive | – | – | inactive | inactive | inactive
14 | CCN(C(=O)c1noc2c1COc1ccc(C)cc1-2)c1cccc(C)c1 | inactive | – | inactive | – | – | inactive | inactive | inactive
15 | C[C@@H]1CC=C[C@@H]2[C@H]1C(=O)N(Cc1ccccc1)[C@H]2c1ccccc1Br | inactive | – | inactive | – | – | inactive | inactive | inactive
16 | COC(=O)c1nn(-c2ccccc2)c(Sc2ccc(OC)cc2)c1/C=N/O | inactive | -5.43% [at 17.1 µM, percent relative to cAMP agonist control] | inactive | -27.4% [at 30.8 µM] | 23% [at 30.8 µM] | – | – | –
17 | O=C(O)c1ccccc1NS(=O)(=O)c1ccc(NN=Cc2ccccc2F)c([N+](=O)[O-])c1 | inactive | 4.76% [at 17.1 µM, percent relative to cAMP agonist control] | inactive | -10.7% [at 30.8 µM] | 23.2% [at 30.8 µM] | – | – | –
18 | O=C(CSc1nc(-c2ccc(F)cc2)nc2ccc(F)cc12)Nc1cccc(C(=O)O)c1 | inactive | – | inactive | – | – | inactive | inactive | inactive
19 | CCCCC[C@@H](C)N1C[C@@H](COCc2ccccc2)Oc2cc(N3CC[C@H](O)C3)ccc2S1(=O)=O | inactive | -2.04% [at 17.1 µM, percent relative to cAMP agonist control] | inactive | -7.58% [at 30.8 µM] | 2.97% [at 30.8 µM] | – | – | –
20 | CCOc1cc(/C=N/NC(=O)CSc2nncn2C)ccc1OC(=O)c1ccc(Cl)cc1 | inactive | 6.27% [at 17.1 µM, percent relative to cAMP agonist control] | inactive | 0.431% [at 30.8 µM] | 9.31% [at 30.8 µM] | – | – | –
21 | Clc1ccc(Cn2c(/C=C/c3ccco3)nc3ccccc32)cc1 | inactive | – | inactive | – | – | inactive | inactive | inactive
22 | CC1CC2(NC(=O)NC2=O)C(C)CN1C (stereo not given) | inactive | – | inactive | – | – | inactive | inactive | inactive
23 | O=C(COC(=O)[C@@H]1CC(O)CN1S(=O)(=O)c1ccc(Cl)c(Cl)c1)NC(=O)NCc1ccccc1 (stereo not given in full) | inactive | – | inactive | – | – | inactive | inactive | inactive
24 | Cc1ccc(C(C)C)c(OCCCn2c(=O)oc3ccc(C)cc32)c1 | inactive | – | inactive | – | – | inactive | inactive | inactive

Row | Compound | Potency [1] | activation [2] | Potency [3] | activity change, negative = inhibition [4] | activation [5] | Potency [2] | Potency [4] | Potency [5]
25 | Cc1ccc(S(=O)(=O)Nc2ccc(S(=O)(=O)Nc3nccs3)cc2)cc1C | inactive | – | inactive | – | – | inactive | inactive | inactive
26 | CC1=C(C(=O)OC(C)C)C(c2ccc(C)o2)C(C(=O)OC(C)C)=C(C)N1 | inactive | – | 30.1 µM (active) | – | – | inactive | inactive | inactive
27 | COc1cccc(OCc2cc(/C=N/Nc3ccc(C(=O)O)cc3)ccc2OC)c1 | inactive | 6.81% [at 17.1 µM, percent relative to cAMP agonist control] | inactive | -4.72% [at 30.8 µM] | 21.5% [at 30.8 µM] | – | – | –
28 | O=C(NNc1cc(Br)c(O)c(Br)c1)c1ccccc1 | inactive | -6.77% [at 17.1 µM, percent relative to cAMP agonist control] | inactive | -6.86% [at 30.8 µM] | 11.6% [at 30.8 µM] | – | – | –
29 | CCc1cc(C(=O)N=Nc2c(O)[nH]c3ccc([N+](=O)[O-])cc23)c2ccccc2n1 | inactive | – | inactive | – | – | inactive | inactive | inactive
30 | COc1ccc(-n2c(SCC(=O)Nc3ccccc3OC)nc(O)cc2=O)cc1 | inactive | 4.67% [at 17.1 µM, percent relative to cAMP agonist control] | inactive | -3.75% [at 30.8 µM] | 2.02% [at 30.8 µM] | – | – | –
31 | CCOC(=O)C(C)n1nc(-c2ccccc2)c2ccccc2c1=O (stereo not given) | inactive | – | inactive | – | – | inactive | inactive | inactive
32 | N#Cc1c(SCC(=O)Nc2nncs2)sc2c(O)cc(=O)[nH]c12 | inactive | – | inactive | – | – | inactive | inactive | inactive
33 | CCOC(=O)c1c(C)oc2nc(C)nc(N(CC(C)C)CC(C)C)c12 | inactive | – | inactive | – | – | inactive | inactive | inactive
34 | CCOC(=O)C1=C(C)OC(N)=C(C#N)C1c1cc2c(cc1Br)OCO2 (stereo not given) | inactive | -5.39% [at 17.1 µM, percent relative to cAMP agonist control] | inactive | -23.2% [at 30.8 µM] | 11% [at 30.8 µM] | – | – | –
35 | O=C(O)c1cc(-c2ccc(/C=C3/SC(=S)N(Cc4ccccc4)C3=O)o2)ccc1Cl | inactive | -8.48% [at 17.1 µM, percent relative to cAMP agonist control] | inactive | -11.2% [at 30.8 µM] | 7.37% [at 30.8 µM] | – | – | –
36 | CC(C)(C)C(=O)N1CCC2CC1c1cc(-c3ccc4c(c3)OCO4)ccc12 (stereo not given) | inactive | 4.8% [at 17.1 µM, percent relative to cAMP agonist control] | inactive | -12.7% [at 30.8 µM] | 13.1% [at 30.8 µM] | – | – | –
37 | C=CCn1c(=NC(=O)c2sc3ccccc3c2Cl)sc2cc(S(N)(=O)=O)ccc21 | inactive | – | inactive | – | – | inactive | inactive | inactive
38 | Cc1ccc(C)c(Nc2cc(C)nc(-c3ccccc3O)n2)c1 | inactive | 10% [at 17.1 µM, percent relative to cAMP agonist control] | inactive | -8.51% [at 30.8 µM] | 7.83% [at 30.8 µM] | – | – | –
39 | CCC(C)n1c(SCC(=O)Nc2ccc3[nH]c(=O)[nH]c3c2)nc2ccccc2c1=O (stereo not given) | inactive | 1.51% [at 17.1 µM, percent relative to cAMP agonist control] | inactive | -15% [at 30.8 µM] | 13.5% [at 30.8 µM] | – | – | –
40 | O=C(C=Cc1ccccc1)c1c[nH]c2ccccc2c1=O | inactive | 5.37% [at 17.1 µM, percent relative to cAMP agonist control] | inactive | -25.8% [at 30.8 µM] | 9.21% [at 30.8 µM] | – | – | –
41 | CC(=O)N1CCN(Cc2cc(=O)oc3ccc4ccccc4c23)CC1 | inactive | 4.37% [at 17.1 µM, percent relative to cAMP agonist control] | inactive | 9.94% [at 30.8 µM] | 27.9% [at 30.8 µM] | – | – | –
42 | O=C(NCc1ccc(F)cc1)C(c1cccnc1)N(C(=O)c1csnn1)c1ccccc1 (stereo not given) | inactive | -0.815% [at 17.1 µM, percent relative to cAMP agonist control] | inactive | -0.606% [at 30.8 µM] | 5.08% [at 30.8 µM] | – | – | –
43 | COc1ccc(OC)c(C(=O)/C=C/c2ccccc2C(F)(F)F)c1 | inactive | – | inactive | – | – | inactive | inactive | inactive
44 | Cc1ccc(-c2csc(/C(C#N)=C(\O)CCl)n2)cc1 | inactive | -6.35% [at 17.1 µM, percent relative to cAMP agonist control] | inactive | -2.33% [at 30.8 µM] | 14.1% [at 30.8 µM] | – | – | –
45 | O=c1ccc(-c2ccccc2)nn1Cc1ccc(F)cc1Cl | inactive | – | inactive | – | – | inactive | inactive | inactive
46 | COc1ccc(C2CC(=O)C3=C(C2)NC(C)=C(C#N)C3c2ccc(N(C)C)cc2)cc1 (stereo not given) | inactive | 6.82% [at 17.1 µM, percent relative to cAMP agonist control] | inactive | 0.0712% [at 30.8 µM] | 20% [at 30.8 µM] | – | – | –
47 | O=C(NNc1cc(N2CCOCC2)nc(N2CCOCC2)n1)c1ccc([N+](=O)[O-])cc1 | inactive | – | inactive | – | – | inactive | inactive | inactive
48 | Cn1c(N)c(C(=O)CSc2nnc(-c3c[nH]c4ccccc34)n2C2CC2)c(=O)[nH]c1=O | inactive | 1.91% [at 17.1 µM, percent relative to cAMP agonist control] | inactive | 2.97% [at 30.8 µM] | 17.7% [at 30.8 µM] | – | – | –
